Reference: PubChem BioAssay (Tox21)
Values joined by “and” are separate entries in the source; they are usually repeats but may differ in a detail not shown here. Equal entries are not always repeated. Inconclusive results are not listed. Active and inactive are the calls of the source. Calls follow the shape of the dose curve; as a rule, active = well fitted curve in the direction sought with a large enough effect in the repeat runs; inconclusive = weak or mixed curves; inactive = no such curve, though single readings can be large; an effect the other way counts as inactive or inconclusive.

What was measured:
[1] = qHTS assay to identify small molecule antagonists of the estrogen related receptor (ERR) signaling pathway from Tox21 library (AID 1224848); also: nearly all actives have a fitted effect of over 50% in size
Method in brief: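 Cells: ERR line, 2,000/well; 6 h preincubation 37 C/5% CO2. Cpd in DMSO via pin tool; 18 h, 37 C. ONE-Glo, 30 min RT, luminescence.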

[2] = A CellTox Green Cytotoxicity Assay to monitor cytotoxicity in HEK293 cells - 0 hour (AID 1224869); also: nearly all actives have a fitted effect of over 50% in size
Method in brief: (§1)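 HEK293 cells, 600/well, were preincubated 5 hours and then exposed to compounds at 37 C for up to 40 hours. A cell-impermeant cyanine dye staining dead-cell DNA was read by fluorescence at 0, 8, 16, 24, 32 and 40 h time points.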

[3] = A CellTox Green Cytotoxicity Assay to monitor cytotoxicity in HepG2 cells - 16 hour (AID 1224876); also: nearly all actives have a fitted effect of over 45% in size
Method in brief: (§2)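 HepG2 cells, 600/well, preincubated 5 h with CellTox Green dye, then exposed to Tox21 compounds in DMSO at 37 C for up to 40 h. Dead-cell DNA fluorescence read at the indicated time point.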

[4] = A CellTox Green Cytotoxicity Assay to monitor cytotoxicity in HepG2 cells - 24 hour (AID 1224878); also: nearly all actives have a fitted effect of over 45% in size
Method in brief: as §2

[5] = A CellTox Green Cytotoxicity Assay to monitor cytotoxicity in HepG2 cells - 40 hour (AID 1224879); also: nearly all actives have a fitted effect of over 40% in size
Method in brief: as §2

[6] = A CellTox Green Cytotoxicity Assay to monitor cytotoxicity in HEK293 cells - 32 hour (AID 1224881); also: nearly all actives have a fitted effect of over 40% in size
Method in brief: as §1

[7] = A CellTox Green Cytotoxicity Assay to monitor cytotoxicity in HepG2 cells - 0 hour (AID 1224882); also: nearly all actives have a fitted effect of over 35% in size
Method in brief: as §2

[8] = A CellTox Green Cytotoxicity Assay to monitor cytotoxicity in HepG2 cells - 32 hour (AID 1224883); also: nearly all actives have a fitted effect of over 50% in size
Method in brief: as §2

[9] = A CellTox Green Cytotoxicity Assay to monitor cytotoxicity in HEK293 cells - 8 hour (AID 1224884); also: nearly all actives have a fitted effect of over 35% in size
Method in brief: as §1

[10] = qHTS RealTime-Glo MT Cell Viability Assay in HepG2 cells - 24 hour (AID 1224867); also: nearly all actives have a fitted effect of over 50% in size
Method in brief: (§3)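 Real-time, nonlytic viability: 600 HepG2 cells/well mixed with NanoLuc enzyme plus prosubstrate; 5 h settle, compound (DMSO) added by pintool; luminescence monitored over 40 h at 37 C.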

[11] = qHTS RealTime-Glo MT Cell Viability Assay in HEK293 cells - 32 hour (AID 1224868)
Method in brief: (§4)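 Cells + reagent dispensed (600 cells/well, HEK293) → 5 h at 37 C/5% CO2 → 23 nL compound in DMSO pinned → 40 h at 37 C → luminescence read at 0, 8, 16, 24, 32, 40 h.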

[12] = qHTS RealTime-Glo MT Cell Viability Assay in HepG2 cells - 40 hour (AID 1224870); also: nearly all actives have a fitted effect of over 50% in size
Method in brief: (§5)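 HepG2 cells mixed with RealTime-Glo MT reagents (NanoLuc plus cell-permeant prosubstrate) were seeded at 600 cells/well, incubated 5 h at 37 C/5% CO2, then pinned with compounds in DMSO; nonlytic luminescence tracked viability during 40 h treatment.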

[13] = A CellTox Green Cytotoxicity Assay to monitor cytotoxicity in HEK293 cells - 40 hour (AID 1224871); also: nearly all actives have a fitted effect of over 45% in size
Method in brief: as §1

[14] = qHTS RealTime-Glo MT Cell Viability Assay in HEK293 cells - 16 hour (AID 1224872)
Method in brief: as §4

[15] = qHTS RealTime-Glo MT Cell Viability Assay in HepG2 cells - 8 hour (AID 1224873); also: nearly all actives have a fitted effect of over 55% in size
Method in brief: as §5

[16] = qHTS RealTime-Glo MT Cell Viability Assay in HEK293 cells - 40 hour (AID 1224874); settings: RealTime-Glo luminescence; max response: hits give low values; also: nearly all actives have a fitted effect of over 50% in size
Method in brief: (§6)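 600 cells/well were plated with the nonlytic NanoLuc/prosubstrate reagent, pre-incubated 5 h, then given 23 nL of compound in DMSO. Incubation at 37 C for 40 h, with luminescence from viable-cell-reduced substrate read repeatedly from 0 h.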

[17] = qHTS RealTime-Glo MT Cell Viability Assay in HepG2 cells - 32 hour (AID 1224877); also: nearly all actives have a fitted effect of over 55% in size
Method in brief: as §3

[18] = qHTS RealTime-Glo MT Cell Viability Assay in HEK293 cells - 0 hour (AID 1224880); also: top concentration of the series differs between compounds; nearly all actives have a fitted effect of over 45% in size
Method in brief: as §6

[19] = A CellTox Green Cytotoxicity Assay to monitor cytotoxicity in HEK293 cells - 24 hour (AID 1224875)
Method in brief: as §1
% is scaled to controls: 0 for no effect and ±100 for the full control effect.

OC[C@H]1O[C@@](CO)(O[C@H]2O[C@H](CO)[C@@H](O)[C@H](O)[C@H]2O)[C@@H](O)[C@@H]1O
inactive: Potency [1] | outcome [2] | Potency [3] | Potency [4] | Potency [5] | Potency [6] | outcome [7] | Potency [8] | outcome [9]

CC(=O)CC(=O)Nc1ccccc1C
inactive: Potency [1] | outcome [10] | Potency [11] | outcome [2] | outcome [12] | Potency [13] | Potency [14] | outcome [15] | max response [16] -0.0445% and -13.2% | outcome [17] | Potency [4] | Potency [5] | Potency [18] | Potency [6] | outcome [7] | Potency [8] | outcome [9]

CCCCOC(=O)COc1ccc(Cl)cc1Cl
inactive: outcome [10] | Potency [11] | outcome [2] | outcome [12] | Potency [14] | outcome [15] | max response [16] -3.14% and 1.1% | Potency [19] | Potency [3] | outcome [17] | Potency [4] | Potency [5] | Potency [18] | Potency [6] | outcome [7] | Potency [8] | outcome [9]

CC(O)COCC(C)O (centres undefined)
inactive: outcome [10] | Potency [11] | outcome [2] | outcome [12] | Potency [14] | outcome [15] | max response [16] -1.78% and 1.64% | Potency [19] | Potency [3] | outcome [17] | Potency [4] | Potency [5] | Potency [18] | Potency [6] | outcome [7] | Potency [8] | outcome [9]

O=C=NCCCCCCN=C=O
inactive: outcome [10] | Potency [11] | outcome [2] | outcome [12] | Potency [13] | Potency [14] | outcome [15] | max response [16] 4.38% | Potency [19] | Potency [3] | outcome [17] | Potency [4] | Potency [5] | Potency [18] | Potency [6] | outcome [7] | Potency [8] | outcome [9]

Cc1ccc(S(N)(=O)=O)cc1
inactive: outcome [10] | Potency [11] | outcome [2] | outcome [12] | Potency [13] | Potency [14] | outcome [15] | max response [16] 1.64% | Potency [19] | Potency [3] | outcome [17] | Potency [4] | Potency [5] | Potency [18] | Potency [6] | outcome [7] | Potency [8] | outcome [9]

CCCCCCCCCCCCOCCO
inactive: outcome [10] | Potency [11] | outcome [2] | outcome [12] | Potency [13] | Potency [14] | outcome [15] | max response [16] -14.2% and -3.69% | Potency [3] | outcome [17] | Potency [4] | Potency [5] | Potency [18] | Potency [6] | outcome [7] | Potency [8] | outcome [9]

CCCCCOC(C)=O
inactive: outcome [10] | Potency [11] | outcome [2] | outcome [12] | Potency [13] | Potency [14] | outcome [15] | max response [16] -23.8% and 1.43% | Potency [3] | outcome [17] | Potency [4] | Potency [5] | Potency [18] | Potency [6] | outcome [7] | Potency [8] | outcome [9]

O=c1[nH]c(=O)n([C@H]2C[C@H](O)[C@@H](CO)O2)cc1Br
inactive: outcome [10] | Potency [11] | outcome [2] | outcome [12] | Potency [13] | Potency [14] | outcome [15] | max response [16] 0.308% | Potency [19] | outcome [17] | Potency [4] | Potency [5] | Potency [18] | Potency [6] | outcome [7] | Potency [8] | outcome [9]

CCCCCCCCC/C=C/CC1CC(=O)OC1=O (centres undefined)
inactive: outcome [10] | Potency [11] | outcome [2] | outcome [12] | Potency [13] | Potency [14] | outcome [15] | max response [16] -19.7% and -2.36% | Potency [19] | Potency [3] | outcome [17] | Potency [4] | Potency [5] | Potency [18] | Potency [6] | outcome [7] | Potency [8] | outcome [9]

C/C=C1/CC2C=CC1C2 (centres undefined)
inactive: outcome [10] | Potency [11] | outcome [2] | outcome [12] | Potency [13] | Potency [14] | outcome [15] | max response [16] 4% and 6.36% | Potency [19] | Potency [3] | outcome [17] | Potency [4] | Potency [5] | Potency [18] | Potency [6] | outcome [7] | Potency [8] | outcome [9]

Cc1cc(C)c(C)cc1C
inactive: outcome [10] | Potency [11] | outcome [2] | outcome [12] | Potency [13] | Potency [14] | outcome [15] | max response [16] 0.583% and -29% | Potency [19] | Potency [3] | outcome [17] | Potency [4] | Potency [5] | Potency [18] | Potency [6] | outcome [7] | Potency [8] | outcome [9]

Cc1occc(=O)c1O
inactive: outcome [10] | Potency [11] | outcome [2] | outcome [12] | Potency [14] | outcome [15] | max response [16] -7.52% and -0.505% | Potency [19] | outcome [17] | Potency [4] | Potency [5] | Potency [18] | Potency [6] | outcome [7] | Potency [8] | outcome [9]

CCN(CC)CCCC(C)Nc1ccnc2cc(Cl)ccc12 (centres undefined)
inactive: activity change, negative = cytotoxicity [10] 1.52% [at 6.97 µM] and -6.42% [at 15.8 µM] | activity change, negative = cytotoxic [11] -16.4% [at 6.97 µM] | cytotoxicity [2] 0.802% [at 6.97 µM] and -1.16% [at 15.8 µM] | activity change, negative = cytotoxic [12] -2.02% [at 6.97 µM] and -2.98% [at 15.8 µM] | cytotoxicity increase [13] -14.6% [at 6.97 µM] and 9.06% [at 15.8 µM] | activity change, negative = cytotoxicity [14] -11.3% [at 6.97 µM] | viability change, negative = cytotoxic [15] -1.01% [at 6.97 µM] and -3.34% [at 15.8 µM] | max response [16] -13.9% | cytotoxicity increase [3] -7.78% [at 6.97 µM] and 19.1% [at 15.8 µM] | activity change, negative = cytotoxic [17] 11.1% [at 6.97 µM] and -5.44% [at 15.8 µM] | cytotoxicity [4] -7.44% [at 6.97 µM] | cytotoxicity increase [5] -6.76% [at 6.97 µM] and 37% [at 15.8 µM] | activity change, negative = cytotoxicity [18] -2.92% [at 6.97 µM] and -5.73% [at 15.8 µM] | cytotoxicity increase [6] -12.6% [at 6.97 µM] and 3.44% [at 15.8 µM] | cytotoxicity [7] -5% [at 6.97 µM] and 4.14% [at 15.8 µM] | cytotoxicity increase [8] -6.83% [at 6.97 µM] | cytotoxicity increase [9] -10.7% [at 6.97 µM] and -2.14% [at 15.8 µM]
